Test results from PubChem BioAssay (NCATS).
Several values for one entry are separate records, joined by “and”; a condition that tells them apart may be missing. Identical values can stand only once. Inconclusive results are not listed. A call without a number means that no potency is given here. Activity calls are given as the source filed them. Unless noted, calls follow the shape of the dose curve; as a rule, active = well fitted curve in the direction sought with a large enough effect; inconclusive = small, poorly fitted or top-dose-only effect, or another doubt; inactive = no such curve, though single readings can be large; an effect the other way counts as inactive or inconclusive.

How the values were obtained:
[1] = Validation of Assay for Modulators of Lamin A Splicing (AID 1459; active = well fitted curve in the direction sought with a large enough effect in the signal ratio; the % refers to the signal ratio;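 also: cells exposed to compound for two days before reading; ratio rise marks activators and ratio drop marks inhibitors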)
How it was run: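 S3 HeLa cells stably expressing a lamin A-EGFP splicing minigene and DsRed2 were seeded at 600 cells/well in Opti-MEM with 2% FBS, pin-dosed, and incubated 48 hrs at 37 °C, 5% CO2. Laser-scanning cytometry (488 nm) gave GFP/RFP total intensity ratio.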

[2] = qHTS Assay for Lipid Storage Modulators (AID 1519; calls by dose curve); details: Drosophila S3 cells, BODIPY lipid droplet/cell ratio, laser cytometry, cells loaded with oleic acid
How it was run: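 Cells seeded at 5,000 per well were treated with compounds over a concentration series and loaded with oleic acid (400 uM, as added). Lipid droplet fluorescence (488 nm excitation, 500-530 nm channel) was read by laser-scanning cytometry and normalized to 20 uM Triacsin C.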

[3] = target: DNA repair nuclease/redox regulator APEX1 (Homo sapiens) (UniProt P27695); test: qHTS Validation Assay for Inhibitors of the Human Apurinic/apyrimidinic Endonuclease 1 (APE1) (AID 1705; also: potency is read from the fitted curve at half-maximal effect;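 as to activity change, negative = inhibition: TAMRA fluorescence gain over two minutes as APE1 cuts a quenched THF abasic duplex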)
How it was run: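 Human APE1 was preincubated with compound for 15 min at room temperature, then 50 nM (final) THF-abasic double-stranded DNA substrate bearing 5'-TAMRA and 3'-BHQ-2 was added. Incision-driven fluorescence rise (ex 525/em 598 nm) was read kinetically.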

[4] = Counterscreen for APE1 Inhibitors: Fluorescent Dye Displacement Validation Assay (AID 1707); also: potency is read from the fitted curve at half-maximal effect
How it was run: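 Signal: ThO fluorescence (ex 480 nm/em 540 nm) on binding 50 nM dsDNA; displacement by test compound reduces it. Conditions: 250 nM dye, 50 mM Tris-HCl pH7.5, 2 mM MgCl2, 50mM NaCl, 0.01% Tween-20.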

[5] = target: Endonuclease 4 (Escherichia coli (strain K12)) (UniProt P0A6C1); test: Counterscreen for APE1 Inhibitors: qHTS Validation Assay for Inhibitors of Endonuclease IV (AID 1708); also: potency is read from the fitted curve at half-maximal effect
How it was run: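 Incision of a double-stranded 50 nM TAMRA/BHQ-2 abasic substrate was followed kinetically (525/598 nm, reads every 60 s) after 15 min enzyme–compound preincubation with 2 nM EndoIV in pH 7.5 Tris buffer with MgCl2, DTT and Tween-20; concentration-response format.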

[6] = qHTS for differential inhibitors of proliferation of Plasmodium falciparum line 7G8 (AID 1815);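 also: parasite growth measured after three days of incubation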; also: potency is read from the fitted curve at half-maximal effect
[7] = qHTS for differential inhibitors of proliferation of Plasmodium falciparum line GB4 (AID 1816); details: Potency: Plasmodium falciparum GB4 proliferation inhibition;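 also: parasite growth measured after 72 h incubation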; also: potency is read from the fitted curve at half-maximal effect
[8] = qHTS for differential inhibitors of proliferation of Plasmodium falciparum line 3D7 (AID 1876); also: potency is read from the fitted curve at half-maximal effect
[9] = qHTS for differential inhibitors of proliferation of Plasmodium falciparum line D10 (AID 1877);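 also: parasites grown with compound for 72 h before DNA staining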; also: potency is read from the fitted curve at half-maximal effect
[10] = qHTS for differential inhibitors of proliferation of Plasmodium falciparum line Dd2 (AID 1882); details: Potency: Plasmodium falciparum Dd2 proliferation inhibition; also: nearly all actives have a fitted effect of over 65% in size; also: potency is read from the fitted curve at half-maximal effect
How it was run: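 SYBR Green DNA fluorescence (ex 485, em 535 nm) after overnight lysis quantifies parasite growth; compound exposure lasted 72 h at 37 C on infected red cells at 2.5% hematocrit, 0.3% parasitemia (final). Artemisinin 0.29 uM and vehicle wells define normalization.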

[11] = qHTS for differential inhibitors of proliferation of Plasmodium falciparum line W2 (AID 1883); details: Potency: Plasmodium falciparum W2 proliferation inhibition;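 also: parasites grown with compound for 72 h before lysis and staining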; also: potency is read from the fitted curve at half-maximal effect
[12] = qHTS for differential inhibitors of proliferation of Plasmodium falciparum line HB3 (AID 1886); details: Potency: Plasmodium falciparum HB3 proliferation inhibition;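 also: parasites grown with compound for 72 h before SYBR Green readout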; also: potency is read from the fitted curve at half-maximal effect
[13] = qHTS Assay for Modulators of Human Peripheral Myelin Protein 22 (PMP22) Expression/Activity (AID 1967; active = well fitted curve in the direction sought with a large enough effect in the signal ratio; the % refers to the signal ratio)
How it was run: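 MSC80 mouse Schwann cells stably carrying Pmp22 promoter–green click beetle luciferase plus EF-alpha–red luciferase control were dosed for 24h at 37 °C. Dual-colour luminescence was filter-overlap corrected; %Activity came from green/red ratio versus untreated cells.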

[14] = target: Alpha-galactosidase A (Homo sapiens) (UniProt P06280); test: Counterscreen for Glucocerebrosidase Inhibitors: qHTS Assay for Human alpha-Galactosidase at pH 4.5 (AID 992)
How it was run: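 Citrate buffer pH 4.5, Tween-20 0.005%. Enzyme 2 nM, substrate 80 uM, 20 min RT. Stop pH 10. Fluorescence Ex 365/Em 440. AC50 by Hill fit.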

[15] = target: alpha-glucosidase (Oryza sativa, rice) (UniProt Q653V4); test: Counterscreen for Glucocerebrosidase Inhibitors: qHTS Assay for Rice alpha-Glucosidase at pH 5.0 (AID 997)
How it was run: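 Endpoint fluorogenic assay at pH 5.0: compounds (0.7 nM to 77 uM) titrated against 4 nM rice enzyme and 400 uM 4-MU-alpha-glucoside for 20 min at room temperature; NaOH/glycine stop, read ex 365/em 440 nm, Hill-fitted AC50.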

[16] = target: Alpha-galactosidase (Coffea arabica) (UniProt Q42656); test: Counterscreen for Glucocerebrosidase Inhibitors: qHTS Assay for Coffee Bean alpha-Galactosidase at pH 5.9 (AID 998)
How it was run: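 Fluorogenic 4-MU substrate hydrolysis, 80 uM substrate and 2 nM coffee bean alpha-galactosidase, pH 5.9 citrate buffer, 20 min at room temperature, then NaOH/glycine stop. Titration 0.7 nM–77 uM, normalized to no-enzyme and enzyme controls, AC50 via Hill equation.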

[17] = measured here: cell count channel max response
[18] = measured here: lipid channel max response

Sequence of Alpha-galactosidase (Coffea arabica) (Q42656 whole entry, looked up): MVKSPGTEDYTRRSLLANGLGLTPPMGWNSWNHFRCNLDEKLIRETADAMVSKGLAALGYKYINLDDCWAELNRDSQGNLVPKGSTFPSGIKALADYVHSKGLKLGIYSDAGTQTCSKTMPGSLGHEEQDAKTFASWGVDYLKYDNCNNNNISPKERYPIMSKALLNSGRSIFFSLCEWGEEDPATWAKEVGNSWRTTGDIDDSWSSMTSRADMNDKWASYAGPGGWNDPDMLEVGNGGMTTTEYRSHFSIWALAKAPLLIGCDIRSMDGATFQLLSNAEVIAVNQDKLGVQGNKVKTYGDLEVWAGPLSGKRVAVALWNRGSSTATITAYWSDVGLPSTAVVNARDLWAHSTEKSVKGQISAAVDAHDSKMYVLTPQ
Sequence of DNA repair nuclease/redox regulator APEX1 (Homo sapiens) (P27695 whole entry, looked up): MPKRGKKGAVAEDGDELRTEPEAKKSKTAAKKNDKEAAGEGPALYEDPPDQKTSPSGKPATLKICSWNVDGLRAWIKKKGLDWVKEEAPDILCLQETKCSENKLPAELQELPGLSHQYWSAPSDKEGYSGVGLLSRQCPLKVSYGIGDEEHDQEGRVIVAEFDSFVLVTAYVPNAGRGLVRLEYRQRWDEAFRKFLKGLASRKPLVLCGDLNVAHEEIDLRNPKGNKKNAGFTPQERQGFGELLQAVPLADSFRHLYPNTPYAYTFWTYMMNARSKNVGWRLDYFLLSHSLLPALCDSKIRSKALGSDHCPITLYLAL
Sequence of Alpha-galactosidase A (Homo sapiens) (P06280 whole entry, looked up): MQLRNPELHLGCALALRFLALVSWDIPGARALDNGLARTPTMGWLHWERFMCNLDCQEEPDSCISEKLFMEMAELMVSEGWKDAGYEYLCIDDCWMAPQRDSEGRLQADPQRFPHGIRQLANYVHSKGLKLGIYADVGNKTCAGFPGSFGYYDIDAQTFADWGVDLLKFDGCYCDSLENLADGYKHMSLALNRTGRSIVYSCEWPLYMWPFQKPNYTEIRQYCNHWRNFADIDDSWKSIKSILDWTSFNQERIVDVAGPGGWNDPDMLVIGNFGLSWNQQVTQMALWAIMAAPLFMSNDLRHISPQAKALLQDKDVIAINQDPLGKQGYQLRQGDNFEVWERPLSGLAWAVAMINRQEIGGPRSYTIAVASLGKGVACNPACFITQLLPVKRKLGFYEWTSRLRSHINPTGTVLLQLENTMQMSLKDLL

| SMILES | outcome [1] | activity change, negative = inhibition ([2]; at 57.5 µM (top of the series)) | max response [2, 17] | max response [2, 18] | Potency [3] | Potency [4] | Potency [5] | Potency [6] | Potency [7] | Potency [8] | Potency [9] | Potency [10] | Potency [11] | Potency [12] | outcome [13] | outcome [14] | outcome [15] | outcome [16] | activity change, negative = inhibition ([2]; at 25.7 µM (top of the series)) |
| --- | --- | --- | --- | --- | --- | --- | --- | --- | --- | --- | --- | --- | --- | --- | --- | --- | --- | --- | --- |
| CC(C)CC(NP(=O)(O)O[C@@H]1O[C@@H](C)[C@H](O)[C@@H](O)[C@H]1O)C(=O)NC(Cc1c[nH]c2ccccc12)C(=O)O (some centres undefined) | inactive | 3.22% (inactive) | 23.5% | 29.8% | inactive | inactive | inactive | inactive | inactive | inactive | inactive | inactive | inactive | inactive | inactive | – | – | – | – |
| O=C(O)c1cc[c]([Hg][Cl])cc1 | inactive | 1.37% (inactive) | -16.6% | -15.1% | inactive | inactive | inactive | 3.16 µM (active) | 2.51 µM (active) | 2.24 µM (active) | 1.12 µM (active) | 11.2 µM (active) | 1.41 µM (active) | 5.01 µM (active) | – | inactive | inactive | – | – |
| Cc1[nH]c2ccc(O)cc2c1CCN | inactive | -0.216% (inactive) | -4.56% | -4.28% | inactive | inactive | inactive | inactive | inactive | inactive | inactive | inactive | inactive | inactive | inactive | inactive | inactive | inactive | – |
| CN(N=O)c1ccc(O)c(O)c1 | inactive | -1.9% (inactive) | -25.4% | -24.9% | 0.501 µM (active) | 14.1 µM (active) | 8.91 µM (active) | inactive | – | inactive | inactive | inactive | – | – | – | inactive | inactive | inactive | – |
| CC(N)Cc1c[nH]c2ccc(OCc3cccs3)cc12 (centres undefined) | inactive | -0.884% (inactive) | -45.6% | -46.5% | inactive | inactive | – | 7.94 µM (active) | 7.94 µM (active) | 10 µM (active) | – | – | 7.94 µM (active) | 11.2 µM (active) | – | – | – | – | – |
| CCCN(CCC)C1Cc2cc(OC)c(OC)cc2C1 | inactive | -0.96% (inactive) | -27.4% | -31.4% | inactive | inactive | inactive | inactive | – | inactive | inactive | inactive | inactive | inactive | inactive | inactive | inactive | inactive | – |
| NC(N)=NOCC[C@H](N)C(=O)O | inactive | -0.661% (inactive) and -1.31% (inactive) | -2.62% and 0.126% and 38.5% | -6.68% and -0.879% and 37% | inactive | inactive | inactive | inactive | inactive | inactive | inactive | inactive | – | inactive | – | inactive | inactive | inactive | -2.42% (inactive) |
| c1ccc2c(N3CCNCC3)cccc2c1 | inactive | -1.92% (inactive) | 39.8% | 34.6% | inactive | inactive | inactive | 12.6 µM (active) | 12.6 µM (active) | – | 10 µM (active) | 11.2 µM (active) | 7.94 µM (active) | – | – | inactive | inactive | inactive | – |
| CC(Cc1ccc(OCC(=O)O)cc1)NCC(O)c1cccc(Cl)c1 (centres undefined) | inactive | – | – | – | inactive | inactive | inactive | – | inactive | inactive | inactive | inactive | inactive | inactive | inactive | – | – | – | – |
| CC(=O)NBr | inactive | – | – | – | inactive | inactive | inactive | inactive | inactive | inactive | inactive | inactive | inactive | inactive | inactive | inactive | inactive | inactive | – |
| O=S1(=O)N(CCN2CC=C(c3c[nH]c4cc(F)ccc34)CC2)c2cccc3c2N1CCC3 | inactive | – | – | – | inactive | inactive | – | 1.41 µM (active) | 1.41 µM (active) | 0.501 µM (active) | 1.26 µM (active) | 2 µM (active) | 1 µM (active) | 1.26 µM (active) | – | inactive | inactive | inactive | – |
| Oc1ccc2c3c1O[C@H]1c4[nH]c5ccccc5c4C[C@@]4(O)C(C2)N(CC2CC2)CCC314 (some centres undefined) | inactive | – | – | – | inactive | inactive | inactive | 8.91 µM (active) | 8.91 µM (active) | 10 µM (active) | 12.6 µM (active) | 8.91 µM (active) | 6.31 µM (active) | – | – | – | – | – | – |
| N[C@@]1(C(=O)O)CC[C@@H](C(=O)O)C1 | inactive | – | – | – | inactive | inactive | inactive | inactive | inactive | inactive | inactive | inactive | inactive | inactive | inactive | – | – | – | – |
| C[N+](C)(C)CC#CCN1CCCC1=O | inactive | 1.94% (inactive) | 5.23% | 8.27% | – | inactive | – | – | inactive | inactive | inactive | inactive | – | inactive | – | inactive | inactive | inactive | – |
| COc1ccc2c(c1)[C@@]13CCCC[C@H]1[C@@H](C2)NCC3 | inactive | – | – | – | inactive | inactive | inactive | 3.55 µM (active) | 7.08 µM (active) | – | – | – | 1.12 µM (active) | 11.2 µM (active) | – | – | – | – | – |
| Clc1ccc(N2CC3CCC(C2)N3)nn1 | inactive | – | – | – | inactive | inactive | inactive | inactive | – | inactive | inactive | inactive | – | inactive | inactive | – | – | – | – |
| O=P(O)(O)C(Cl)(Cl)P(=O)(O)O | inactive | – | – | – | inactive | inactive | – | inactive | inactive | inactive | inactive | inactive | inactive | inactive | inactive | inactive | inactive | inactive | – |
